{"source": "the supplement of paper PMC8728848", "binders": {"B1": {"name": "Spy 2007 (Streptococcus pyogenes), Q99XV3 (protein)", "chain": "MKKGFFLMAMVVSLVMIAGCDKSANPKQPTQGMSVVTSFYPMYAMTKEVSGDLNDVRMIQSGAGIHSFEPSVNDVAAIYDADLFVYHSHTLEAWARDLDPNLKKSKVDVFEASKPLTLDRVKGLEDMEVTQGIDPATLYDPHTWTDPVLAGEEAVNIAKELGRLDPKHKDSYTKNAKAFKKEAEQLTEEYTQKFKKVRSKTFVTQHTAFSYLAKRFGLKQLGISGISPEQEPSPRQLKEIQDFVKEYNVKTIFAEDNVNPKIAHAIAKSTGAKVKTLSPLEAAPSGNKTYLENLRANLEVLYQQLK"}}, "assay_in_all_cases": "glycan array binding signal (z-score within array); higher = stronger binding", "conditions_in_all_cases": "glycan notation: IUPAC condensed, linker removed", "key": {"Fuc(a1-2)Gal(b1-4)GlcNAc": {"molecular_target": "Fuc(a1-2)Gal(b1-4)GlcNAc", "procedure,_shortened": "(§1)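 Glycan array data were curated from 3228 arrays in the Consortium for Functional Glycomics database and kept only where the protein sequence was available. Glycan names were converted to IUPAC-condensed notation, and columns mapping to the same glycan were averaged. The binding signal is a within-array Z-score, averaged across arrays of the same protein sequence at different concentrations or buffers and across linkers. Negative Z-scores can be read as non-binding.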"}, "[1]": {"molecular_target": "Fuc(a1-3)[Gal3S(b1-4)]GlcNAc", "procedure,_shortened": "as §1"}, "[2]": {"molecular_target": "Fuc(a1-3)[Neu5Ac(a2-3)]Gal(b1-4)GlcNAc(b1-3)GalNAc", "procedure,_shortened": "as §1"}, "Gal(a1-6)Glc": {"molecular_target": "Gal(a1-6)Glc", "procedure,_shortened": "as §1"}, "Gal(b1-4)Glc": {"molecular_target": "Gal(b1-4)Glc", "procedure,_shortened": "as §1"}, "[3]": {"molecular_target": "Gal(b1-4)GlcNAc(b1-2)Man(a1-6)Man(b1-4)GlcNAc(b1-4)GlcNAc", "procedure,_shortened": "as §1"}, "[4]": {"molecular_target": "Gal3S(b1-3)[Fuc(a1-4)]GlcNAc", "procedure,_shortened": "as §1"}, "Gal3S(b1-4)Glc": {"molecular_target": "Gal3S(b1-4)Glc", "procedure,_shortened": "as §1"}, "Gal6S(b1-4)GlcNAc6S": {"molecular_target": "Gal6S(b1-4)GlcNAc6S", "procedure,_shortened": "as §1"}, "[5]": {"molecular_target": "GalNAc(b1-4)GlcNAc(b1-2)Man(a1-3)[GalNAc(b1-4)GlcNAc(b1-2)Man(a1-6)]Man(b1-4)GlcNAc(b1-4)GlcNAc", "procedure,_shortened": "as §1"}, "[6]": {"molecular_target": "GlcNAc(a1-4)Gal(b1-4)GlcNAc(b1-3)Gal(b1-4)Glc", "procedure,_shortened": "as §1"}, "[7]": {"molecular_target": "GlcNAc(a1-4)Gal(b1-4)GlcNAc(b1-3)Gal(b1-4)[Fuc(a1-3)]GlcNAc(b1-3)Gal(b1-4)[Fuc(a1-3)]GlcNAc", "procedure,_shortened": "as §1"}, "GlcNAc(b1-4)GlcNAc": {"molecular_target": "GlcNAc(b1-4)GlcNAc", "procedure,_shortened": "as §1"}, "[8]": {"molecular_target": "GlcNAc(b1-4)GlcNAc(b1-4)GlcNAc(b1-4)GlcNAc(b1-4)GlcNAc", "procedure,_shortened": "as §1"}, "Kdn(a2-6)Gal(b1-4)GlcNAc": {"molecular_target": "Kdn(a2-6)Gal(b1-4)GlcNAc", "procedure,_shortened": "as §1"}, "[9]": {"molecular_target": "Man(a1-2)Man(a1-3)[Man(a1-6)]Man(a1-6)[Man(a1-2)Man(a1-3)]Man(b1-4)GlcNAc(b1-4)GlcNAc", "procedure,_shortened": "as §1"}, "[10]": {"molecular_target": "Neu5Ac(a2-3)Gal(b1-3)GlcNAc6S", "procedure,_shortened": "as §1"}, "[11]": {"molecular_target": "Neu5Ac(a2-3)Gal(b1-3)[Neu5Ac(a2-6)]GalNAc", "procedure,_shortened": "as §1"}, "Neu5Ac(a2-3)Gal(b1-4)Glc": {"molecular_target": "Neu5Ac(a2-3)Gal(b1-4)Glc", "procedure,_shortened": "as §1"}, "[12]": {"molecular_target": "Neu5Ac(a2-3)Gal(b1-4)GlcNAc6S", "procedure,_shortened": "as §1"}, "[13]": {"molecular_target": "Neu5Ac(a2-3)Gal(b1-4)[Fuc(a1-3)]GlcNAc(b1-3)Gal(b1-4)GlcNAc", "procedure,_shortened": "as §1"}}, "note": "The entries come from a sample that favours the strongest signals as a whole."}
{"binder": "B1", "values": [{"measurement": "glycan array binding signal (z-score)", "setting": "Fuc(a1-2)Gal(b1-4)GlcNAc", "result": 0.299}, {"measurement": "glycan array binding signal (z-score)", "setting": "[1]", "result": 0.277}, {"measurement": "glycan array binding signal (z-score)", "setting": "[2]", "result": 5.41}, {"measurement": "glycan array binding signal (z-score)", "setting": "Gal(a1-6)Glc", "result": -0.074}, {"measurement": "glycan array binding signal (z-score)", "setting": "Gal(b1-4)Glc", "result": -0.461}, {"measurement": "glycan array binding signal (z-score)", "setting": "[3]", "result": -0.392}, {"measurement": "glycan array binding signal (z-score)", "setting": "[4]", "result": 3.35}, {"measurement": "glycan array binding signal (z-score)", "setting": "Gal3S(b1-4)Glc", "result": -0.543}, {"measurement": "glycan array binding signal (z-score)", "setting": "Gal6S(b1-4)GlcNAc6S", "result": 5.95}, {"measurement": "glycan array binding signal (z-score)", "setting": "[5]", "result": 3.5}, {"measurement": "glycan array binding signal (z-score)", "setting": "[6]", "result": 0.12}, {"measurement": "glycan array binding signal (z-score)", "setting": "[7]", "result": 3.22}, {"measurement": "glycan array binding signal (z-score)", "setting": "GlcNAc(b1-4)GlcNAc", "result": -0.446}, {"measurement": "glycan array binding signal (z-score)", "setting": "[8]", "result": 4.65}, {"measurement": "glycan array binding signal (z-score)", "setting": "Kdn(a2-6)Gal(b1-4)GlcNAc", "result": -0.715}, {"measurement": "glycan array binding signal (z-score)", "setting": "[9]", "result": -0.649}, {"measurement": "glycan array binding signal (z-score)", "setting": "[10]", "result": -0.663}, {"measurement": "glycan array binding signal (z-score)", "setting": "[11]", "result": 1.08}, {"measurement": "glycan array binding signal (z-score)", "setting": "Neu5Ac(a2-3)Gal(b1-4)Glc", "result": 0.127}, {"measurement": "glycan array binding signal (z-score)", "setting": "[12]", "result": 1.47}, {"measurement": "glycan array binding signal (z-score)", "setting": "[13]", "result": 0.479}]}
